# Assay outcomes (PubChem)
# Compounds with a hit are over-represented: about 5.3% of the library has one in this group of screens.
# FBPA coupling cs: inhibits coupling enzyme system, counter-screen for aldolase hits; coupling enzyme system counterscreen, AmpLite Red fluorescence; activity change, negative = inhibition, % at 58.2 µM, hits read low; 290,000 tested, 0.67% active; AID 2472; in the data active = activity change below about -30%
#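 Compounds tested against the coupling enzymes alone at 57.5 uM final; readout was AmpLite Red fluorescence (525/598 nm) after 20 min at RT.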
# Tau ThT inhib: blocks human tau fibril formation measured by thioflavin T; P10636; recombinant tau K18 P301L, heparin-induced fibrillization, ThT fluorescence; Potency, µM (series often up to 57.4 µM), for the others: top-dose activity, negative = inhibition, most hits filed as inhibitors; 270,000 tested, 2.1% active; AID 1460; also: potency is read from the fitted curve at half-maximal effect; nearly all actives have a fitted effect of over 55% in size
# Target sequence (P10636 561-689 P618L limits assumed): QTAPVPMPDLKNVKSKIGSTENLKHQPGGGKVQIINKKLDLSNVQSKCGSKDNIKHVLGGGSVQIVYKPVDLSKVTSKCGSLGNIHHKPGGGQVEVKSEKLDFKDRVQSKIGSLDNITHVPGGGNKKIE
#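 Fibril formation assay: tau K18 P301L at 15 uM with trace Alexa 594 label, heparin inducer 20 uM, pH 7 sodium acetate buffer, 37 C for 6 hr; endpoint ThT signal.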
# Sfp inh: blocks B. subtilis Sfp PPTase activity. Q9F4F7. Biochemical Sfp PPTase activity, qHTS. Potency, µM, without a hit: largest response in the series, negative = inhibition, hits mostly inhibitors. 310,000 tested, 3.5% active. AID 1490;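 also: the enzyme is Sfp with the accession as filed and its product quenches rhodamine fluorescence; potency is read from the fitted curve at half-maximal effect; 0% = enzyme reaction without inhibitor and -100% = no enzyme wells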
#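 Buffer: 50 mM Hepes-Na pH 7.6, 10 mM MgCl2, 0.01% Nonidet P-40, 0.01% BSA. Enzyme 15 nM, pre-exposed to compound 15 min; substrates then added and fluorescence change tracked over 30 min.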
# Tau fluor cs: counter-screen for tau fibril formation inhibitors; tau K18 P301L (four-repeat tau fragment) Alexa594 fluorescence, heparin fibrillization; Potency, µM (series often up to 57.7 µM), for the others: at the highest dose activity change, negative = decrease; 280,000 tested, 0.93% active; AID 1463; also: potency is read from the fitted curve at half-maximal effect; nearly all actives have a fitted effect of over 55% in size
#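 Human K18 P301L tau (15 uM unlabeled plus 0.24 uM Alexa 594-labeled, final) in 100 mM sodium acetate pH 7 was mixed with compound and 20 uM heparin and incubated 6 hr at 37 C.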
# Tau fibril FP: tau fibrillization inhibition (FP); P10636; K18 P301L tau heparin fibrillization, Alexa594 FP, 6 h; Potency, µM (series often up to 57.7 µM), without a hit: top-dose activity, negative = inhibition, actives largely listed as inhibitors; 280,000 tested, 0.39% active; AID 1468; also: potency is read from the fitted curve at half-maximal effect; nearly all actives have a fitted effect of over 55% in size
#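 Read-out: fluorescence polarization of Alexa 594-labeled tau (0.24 uM), 555 nm excitation, 632 nm emission. Mixtures held 15 uM unlabeled K18 P301L, compound and 20 uM heparin, pH 7 acetate buffer, incubated 6 hr at 37 C.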
# KDM4E inh: inhibitors of human JMJD2E histone demethylase; B2RXH2; JMJD2E catalytic domain, FDH-coupled NADH fluorescence (FDH is formaldehyde dehydrogenase); Potency, µM (top dose mostly 57.1 µM), for the others: at the top dose activity change, negative = inhibition, usual class: inhibitors; 230,000 tested, 1.6% active; active = well fitted inhibition curve with a large enough effect, not every such curve was filed as active; inconclusive = small, poorly fitted or top-dose-only effect, or another doubt; inactive = no such curve, though single readings can be large or run the other way;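 also: potency is read from the fitted curve at half-maximal effect; 0% = wells with enzyme and -100% = buffer wells without enzyme; nearly all actives have a fitted effect of over 50% in size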
# Target sequence (B2RXH2 1-337 limits assumed): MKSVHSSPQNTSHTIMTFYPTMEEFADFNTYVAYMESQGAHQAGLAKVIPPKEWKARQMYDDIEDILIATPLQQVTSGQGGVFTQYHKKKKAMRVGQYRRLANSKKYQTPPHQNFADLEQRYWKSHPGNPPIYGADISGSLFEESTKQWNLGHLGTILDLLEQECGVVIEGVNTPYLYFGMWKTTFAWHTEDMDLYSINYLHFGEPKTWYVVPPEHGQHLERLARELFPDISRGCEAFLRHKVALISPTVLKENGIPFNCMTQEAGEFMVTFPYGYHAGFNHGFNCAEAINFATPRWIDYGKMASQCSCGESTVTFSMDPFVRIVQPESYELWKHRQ
# * hit, by the source's call; u = inconclusive; x = no result shown; ! = not confirmed by another sample; [ ] = remark or other dose. Unless noted, calls follow the shape of the dose curve; as a rule, active = well fitted curve in the direction sought with a large enough effect; inconclusive = small, poorly fitted or top-dose-only effect, or another doubt; inactive = no such curve, though single readings can be large; an effect the other way counts as inactive or inconclusive. Unless noted, % is scaled to controls: 0 for no effect and ±100 for the full control effect.
SMILES,FBPA coupling cs,Tau ThT inhib,Sfp inh,Tau fluor cs,Tau fibril FP,KDM4E inh
COC(=O)NC(c1cccs1)C(C(C)=O)C(=O)OC (centres undefined),-2,11%[11.5 µM],6%,8%[11.6 µM],0%[11.6 µM],x
Oc1ccc(/C=C/c2ccc3cccc(O)c3n2)cc1Br,-5,x,-8%,x,x,x
Cc1cc(C)c2c(=O)n(CC(=O)Nc3cccc(F)c3)sc2n1,2,14µM*,3.2µM*,-23%,14µM*,u
c1ccc(C2[C@H]3CN(Cc4cccnc4)[C@H](c4ccccc4)C34CC2(c2cccnc2)C4)cc1 (some centres undefined),2,u,56µM*!,-6%,0%,-2%
Cc1cc(C)n2nc(C(=O)Nc3nnc(C4CC4)s3)nc2n1,1,-1%,50µM*,-6%,-9%,0%
CCCCNc1cc(NC2CCCCC2)c2c3c(onc13)-c1ccccc1C2=O,x,u,x,u,1%,x
O=C(Nc1cc(C(F)(F)F)ccc1N1CCOCC1)c1cccs1,-1,-9%,-5%,0%,6%,5%
[O-]/C(=C(\C(=S)Nc1cccc2ccccc12)[n+]1ccccc1)c1cccs1,-16,u,u,-22%,-4%,u
O=C(Cn1cc2c(n1)CCCC2)Nc1cc(C(F)(F)F)ccc1Cl,x,6%,x,-1%,-4%,x
CCCCC1=CC2=CC(=O)C(C)(OC(=O)CC)C(=O)C2=CN1CCCCO (centres undefined),-35*!,u,22%,-6%[11.6 µM],-12%[11.6 µM],13µM*!
Fc1ccccc1N1CCN(c2nnc(C(F)(F)F)c3nnn(Cc4ccccc4)c23)CC1,x,-14%,x,-14%,0%,x
COc1ccc(NC(=O)c2sc(=S)[nH]c2N)cc1,-2,u,56µM*,-13%,-11%,-21%
Cc1cc(N2C(=O)C(O)=C(C(=O)c3ccco3)C2c2cccc(Cl)c2)no1 (centres undefined),x,x,-13%,x,x,x
O=C1CC(Sc2ncccn2)C(=O)N1c1ccccc1 (centres undefined),5,-5%,-3%,-8%,-3%,6%
COc1ccccc1NC(=O)CSc1nc(-c2ccc(C(C)(C)C)cc2)c(C#N)c(=O)[nH]1,x,u,x,-23%,-1%,x
O=C(Nc1ccccc1)Nc1cccc(C(F)(F)F)c1,2,1%,8%,-30%,u,-3%
O=C(O)C(c1ccccc1)N1C(=O)/C(=C\c2ccc(-c3ccc(Br)cc3)o2)SC1=S (centres undefined),2,x,-23%,x,x,x
Cc1ccc(CN2CCN(c3ccccn3)CC2)s1,-9,-10%,56µM*,-11%,-10%,u
CCOC(=O)c1ccc(N2CSC3=C(C#N)C(c4cccs4)CC(=O)N3C2)cc1 (centres undefined),-6,u,11µM*,-15%,u,u
CCOC(=O)c1cc2c(=O)n3ccccc3nc2n(C(C)C)c1=NC(=O)C(C)(C)Oc1ccc(Cl)cc1,x,-12%,x,-11%,3%,x
CCc1ccc(S(=O)(=O)NC(=S)Nc2ccccc2)cc1,0,-18%,16µM*,-19%,u,1%
CCC(CC)NCc1ccc2c(c1)c1ccccc1n2CC,-6,7%,50µM*,4%,4%,1%
CCOC(=O)c1cnc2c(OC)cccc2c1N1CCN(c2ccccc2OC)CC1,-5,-15%,79µM*,u,-17%,u
O=C(O)/C=C\C(=O)NNC(=O)c1cc(-c2ccccc2)n[nH]1,2,u,50µM*,-11%,-6%,u
COC(=O)N1CC=CC1(C)C(=O)NCC1CC1 (centres undefined),4,-18%,34%,-13%,-2%,-3%
SMILES,FBPA coupling cs,Tau ThT inhib,Sfp inh,Tau fluor cs,Tau fibril FP,KDM4E inh
C=C[C@@H](C1=CC(=O)C(OC)=C(OC)C1=O)c1ccccc1,-45*,28µM*,11µM*,u,u,u
CCOC(=O)CC(=O)CSc1nc2ccsc2c(=O)n1Cc1ccccc1,x,-6%,x,-14%,-1%,x
O=C1CN(C(=S)Nc2ccccc2Cl)CCN1,-4,-11%,45µM*,-10%,-7%,10%
CCCCc1nc2c(c3c1C[C@H](C)OC3)CN(C(=O)Cc1cccc(OC)c1)CC2,4,-4%[11.5 µM],-10%,-7%[11.6 µM],4%[11.6 µM],1%[11.4 µM]
c1cc(Nc2cccc3nccnc23)c2nccnc2c1,0,5µM*,4%,-28%,-3%,u
Cc1cc(=O)n(C2CCS(=O)(=O)C2)[nH]1 (centres undefined),0,-7%,-4%,-10%,-17%,22µM*
COc1ccccc1Nc1nc(NCCO)c2ccccc2n1,2,-6%,-2%,0%,4%,2%
O=C1OC(c2ccccc2)=C/C1=C/N1CCCCC1,2,28µM*,u,-28%,u,-23%
CC(O)CCCCCCC/C=C/C=C/C(N)=O (centres undefined),2,u,2%,-20%[11.6 µM],4%[11.6 µM],x
Cc1cc(C)cc(NC(=O)Nc2ccc(-n3ccc(C(F)(F)F)n3)cc2)c1,-3,3%,7%,u,18µM*,-20%
C=CCCCCCCCCCCCc1ccco1,6,-20%,u,1%,-1%,-3%
Oc1cccc2ccc(/C=C/c3ccccc3Cl)nc12,-5,x,9%,x,x,x
CC1(C)CC(=S)Nc2ccccc2S1,-2,-7%,28µM*,-4%,-6%,-5%
C=CC[C@@H]1C=C[C@@H](O/N=C\C[C@@H]2C=C[C@H](OC(C)=O)[C@H](COC(C)=O)O2)[C@@H](CO)O1,0,-2%[11.5 µM],-20%,0%[11.6 µM],5%[11.6 µM],x
Nc1nc2c(c(=O)[nH]1)C(c1cccc3ccccc13)C1=C(N2)c2ccccc2C1=O (centres undefined),-16,10µM*,56µM*,u,-10%,-8%
COc1cc(OC)cc(C(=O)NCCc2csc(-c3cccc(C)c3)n2)c1,x,u,x,-20%,4%,x
Cc1ccc2[nH]c(=O)c(-c3nc4cc(C)ccn4c3NCc3ccco3)cc2c1,0,u,u,-14%,6%,3.2µM*
CCN(CC)C(=O)N1CCN(C)CC1,6,-6%,-9%,-10%,u,25µM*!
CC1(OC(=O)CCc2ccccc2)C(=O)C=C2C=C(c3ccc(C#N)cc3)N(Cc3ccco3)C=C2C1=O (centres undefined),-1,u,-20%,-20%[11.6 µM],-6%[11.6 µM],u
O=C(N/N=C/c1ccc(N2CCOCC2)s1)c1ccccc1Br,-3,u,35µM*,-12%,3%,-23%
COc1cccc(NC2=C(C#N)C(=O)NC(c3cccc(OC)c3O)S2)c1 (centres undefined),-1,32µM*,25µM*,-24%,u,-9%
